# This is a sample that favours compounds with a hit; in the whole collection about 12% have one here.
# WT yeast gro inh = growth inhibition of WT yeast, mitochondrial fusion screen. mitochondrial fusion phenotypic screen, WT strain. inhibition, % at 10 µM. 2.1% of 190,000 active. AID 1362; in the data active = inhibition above about 58%; tested in S. cerevisiae
# CHOP inh = CHOP inhibition in unfolded protein response; CHO-K1 CHOP-promoter luciferase, tunicamycin-induced, 15-18 h; inhibition, % at 10 µM; 3.8% of 220,000 active;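 active = compounds that reduced the stress-induced luciferase reporter signal by more than about 70% of percent inhibition, limit read from the data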;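 note: 0% = tunicamycin plus vehicle and 100% = wells without tunicamycin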
# Arbovirus anti = blocks arbovirus infection. inhibition, % at 10 µM. 0.37% of 200,000 active. arbovirus infection cell-based antiviral screen; in the data active = inhibition above about 30%
# Lmaj promast = reduces viability of Leishmania major promastigotes | resazurin fluorescence viability | AID 1063 | inhibition, % at 10 µM | 9% of 200,000 active; in the data active = inhibition above about 50%;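 note: promastigotes grown with compound for 44 hours at 28 °C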
# An asterisk follows results filed as active; . = not tested or not shown; ! = not active in a repeat.
SMILES,WT yeast gro inh,CHOP inh,Arbovirus anti,Lmaj promast
CCOc1ccccc1CN1CCN(S(=O)(=O)CC)CC1,13,1,12,82*
CC(=O)Nc1ccc(NC(=O)CCCc2c[nH]c3ccccc23)cc1,3,17,-5,-1
CCC(C)(C)NC(=O)CCCSc1nc2ccccc2[nH]1,.,-6,.,.
N#Cc1cccc(N=c2ssnc2Cl)c1,43,-1,3,-2
N/C(Cc1ccc(Cl)cc1)=N\OC(=O)c1ccccc1,10,16,-2,5
COC(=O)Cc1ccc(NC(=O)c2ccc(C(C)(C)C)cc2)cc1,7,72*,-5,3
COc1ccc(Oc2nnc(-c3ccc(C)cc3)c3ccccc23)cc1,0,83*,-1,-4
O=C(COC(=O)c1ccc(Cl)nc1)Nc1ccc2c(c1)OCO2,8,17,-8,-7
CN(CCNC(=O)CN1CCN(Cc2ccccc2Cl)C1=O)Cc1ccccc1,-4,24,-9,59*
CSC(=O)NC12CC3CC(CC(C)(C3)C1)C2,13,78*,3,9
C=CCn1c(C)cc(C(=O)COC(=O)CNC(=O)c2ccccc2)c1C,16,87*,0,-7
Cc1cc2c(OCC(O)CN3CCCCC3)cccc2[nH]1 (centres undefined),9,2,-10,-7
Cc1cc(C)c(OCCNC(=O)c2ccccc2Sc2ccccc2C#N)c(C)c1,24,23,-15,100*
COc1ccc(-c2cn3cccnc3n2)cc1F,14,12,1,80*
CCc1cc2c3c(c1)C1(C(=O)N3C(C)(C)C=C2C)C(C#N)=C(N)Oc2[nH]c(=O)[nH]c(=O)c21 (centres undefined),17,11,-8,37
Cc1nn(CCC(N)=S)c2nc(-c3cccs3)cc(C(F)(F)F)c12,75*,26,-15,1
COc1cccc(NC(=S)N2CCn3cccc3C2c2cccnc2)c1 (centres undefined),8,11,6,88*
CCn1ccnc1CN(C)Cc1nc(Cc2cccc(C(F)(F)F)c2)no1,-4,0,1,6
CC1(C)CC2(CC(c3ccc(F)cc3)c3ccc(O)cc3O2)NC(=S)N1 (centres undefined),.,14,.,.
O=C(CCCN1C(=O)/C(=C/c2cccc(Br)c2)SC1=S)Nc1ccccn1,29,5,6,45
Cc1n(N)c2ccccc2[n+]1CC(=O)c1ccccc1,-4,15,1,-4
COC(=O)c1sccc1NC(=O)CC1NCCNC1=O (centres undefined),.,-3,.,.
N#Cc1c(NC(=O)c2ccccc2Cl)n(Cc2ccccc2)c2nc3ccccc3nc12,-1,12,-21,-6
CCOc1cc(C(=O)N2CCN(C/C=C/c3ccccc3)CC2)cc(OCC)c1OCC,12,2,-20,66*
Cc1cccc(Cn2c(C(C)(C)C)cc3cccnc32)c1,23,21,-14,18
SMILES,WT yeast gro inh,CHOP inh,Arbovirus anti,Lmaj promast
CCOc1ccccc1C(=O)Nc1cc(Cl)ccc1O,60,60,-30,79*
O=C(/C=C/c1ccccc1)NCCOc1ccccc1,-3,-13,-1,-4
Cc1ccc(S(=O)(=O)Nc2ccccc2CNc2ncc(Br)cc2Br)cc1,17,29,-12,100*
CC1CCC(C(C)C)C(OC(=O)Cn2c(-c3ccc(Br)cc3)[n+](C)c3ccccc32)C1 (centres undefined),66*!,90*!,-33,100*
O=C(/C=C/c1ccc(F)cc1)NCC1(c2ccccc2)CCOCC1,0,-2,6,-1
Cc1cc(C)nc(Nc2ncc(O)n2-c2ccc(C)c(Cl)c2)n1,-4,80*,1,-3
COc1ccc(NC(=O)CC2(CC(=O)O)CCCC2)cn1,3,4,2,-10
O=S(=O)(Cc1ccccc1)N1CCc2ccccc21,7,27,4,100*
Cc1cccc(C2c3[nH]c4ccccc4c3CCN2Cc2cccn2-c2ncccn2)c1 (centres undefined),8,26,-8,59*
C=CCNC(=O)c1oc2ccc(S(=O)(=O)N(CC)CC)cc2c1C,-6,14,0,98*
CCCS(=O)(=O)N1CCN(CC2CC3C=CC2C3)CC1 (centres undefined),1,25,-7,88*
Cc1ccc(NC(=S)NCc2ccc(S(N)(=O)=O)cc2)cc1Cl,6,1,17,31
Cc1ccccc1C(=O)c1cccn1CC(=O)NCCN1CCN(c2cccc(C)c2C)CC1,80*,64,-38,100*
COc1ccc(-c2csc(/C(C#N)=C\c3ccc(OC)c([N+](=O)[O-])c3)n2)cc1,2,32,-6,91*
COCCCN(C(=S)Nc1c(C)cc(C)cc1C)C(C)c1ccccn1 (centres undefined),20,12,2,52*
Fc1ccc(CNC(=S)Nc2ccc(OC(F)F)cc2)cc1,8,18,22,63*
CCn1c(SCC(=O)N/N=C/c2ccc(OC)c(OC)c2)nc2ccccc21,-8,21,-1,97*
COc1cc(OC)c(NC(=O)c2ccco2)cc1Cl,11,72*,3,-3
CCOC(=O)C1(CC2CCCCO2)CCN(Cc2cc3ccccc3[nH]2)CC1 (centres undefined),3,26,26,67*
CCN1CCN(c2cc(C)c3cc(NC(=S)N4CCCC4)ccc3n2)CC1,-6,10,-4,5
C1CCc2c(nc3nnnn3c2NCC2CC2)C1,.,11,.,.
COCCOCCn1c(CCCO)nc2ccccc21,-18,24,2,-4
O=C(NNC(=S)NCc1ccco1)c1ccc(S(=O)(=O)N2CCOCC2)cc1,-6,15,-1,-9
Brc1ccc(-c2nnc3sc(CNC4CCCC4)cn23)cc1,16,15,1,91*
COc1cccc(/C=N/N2CCN(c3ccncc3S(=O)(=O)N3CCCCC3)CC2)c1,3,15,5,99*
SMILES,WT yeast gro inh,CHOP inh,Arbovirus anti,Lmaj promast
N#Cc1nc(-c2cccc(Cl)c2)oc1NCc1cccnc1,10,26,-17,100*
CC(=O)Nc1ccc(NC(=O)COC(=O)c2c(C)nn(-c3ccccc3)c2C)cc1,-5,19,6,67*
CN(C)c1ccc(/C=C/c2cc[n+]([O-])cc2)cc1,-10,3,2,-4
Cc1cccc(C)c1-n1c(C)cc(/C=N/NC(N)=S)c1C,54,34,-6,97*
COc1ccc(C(=O)Nc2cc3c(cc2OC)CCCC3)cc1Br,0,82*,4,2
Cc1ccc(S(=O)(=O)Nc2ccccc2CNc2ccccn2)cc1,7,26,-5,59*
Cc1c(F)cccc1NC(=O)CSCC(=O)Nc1ccccc1,-1,12,1,-10

# High-throughput results: PubChem, several laboratories
